Results on 40 compounds are retold here after PubChem BioAssay (Tox21).

SMILES strings stand for the structures. Records with an inconclusive call do not appear. A number with no mark means an inactive call. Calls follow the shape of the dose curve; as a rule, active = well fitted cell-killing curve with a large enough effect in the repeat runs; inconclusive = weak or mixed curves, or effect the other way; inactive = no such curve, though single readings can be large or run the other way.
% is scaled to controls: 0 for no effect and ±100 for the full control effect.

The nature of the assay: qHTS assay to identify small molecule agonists of the farnesoid-X-receptor (FXR) signaling pathway - cell viability counter screen (AID 743218). Also: nearly all actives have a fitted effect of over 45% in size. Conditions: FXR-bla HEK293T viability, CellTiter-Glo luminescence, 16 h; series mostly up to 62.6 µM; viability change, negative = cytotoxic: at the top concentration. The text has this: U.S. Tox21 Program National Center for Advancing Translational Sciences [NCATS] NIH Chemical Genomics Center [NCGC] U.S. Environmental Protection Agency [EPA] National Institutes of Environmental Health Sciences [NIEHS] National Toxicology Program [NTP] U.S. Food and Drug Administration [FDA] Tox21 Assay Overview: The farnesoid-X-receptor (FXR), a nuclear hormone receptor, is highly expressed in liver, intestine, kidney and adrenal cortex. Natural ligands of FXR are the bile acids (Cholic acid, Chenodeoxy cholic acid etc). FXR is an important regulator of diverse metabolic pathways, including the bile acid homeostasis, lipid and glucose metabolisms. FXR regulates the expression of target genes by binding either as a monomer or as a heterodimer with the retinoid X receptor (RXR). Numerous studies have reported that FXR exerts protective function during cholestasis, diabetes, liver regeneration, and cancer. To identify compounds that activate FXR signaling, GeneBLAzer FXR-UAS-bla HEK 293T cell line (Invitrogen, Carlsbad, CA) containing a beta-lactamase reporter gene under the control of a UAS response element was used to screen the Tox21 10K compound library. The cytotoxicity of the Tox21 compound library against the FXR-bla cell line was tested in parallel by measuring the cell viability using CellTiter-Glo assay in the same wells.
Tox21 Assay Protocol Summary: FXR-bla cells were dispensed at 5000 cells/5uL/well in 1536-well black wall/clear bottom plates using a Multidrop Combi (Thermo Fisher Scientific, Waltham, MA) dispenser. After the assay plates were incubated at 37 C and 5% CO2 for 5 h, 23 nL of compounds dissolved in DMSO, positive controls or DMSO only was transferred to the assay plate by a Pintool station (Kalypsys, San Diego, CA). The assay plates were incubated at 37C for 16 h. After 1 uL of LiveBLAzerTM B/G FRET substrate was added using a Bioraptr Flying Reagent Dispenser (FRD) workstation (Beckman Coulter, Indianapolis, IN), the plates were incubated at room temperature for 2 h, and fluorescence intensity was measured by an Envision plate reader (PerkinElmer, Shelton, CT). For cell viability readout that measures cytotoxicity, 4uL/well of CellTiter-Glo reagent was added into the assay plates using a Bioraptr FRD. After 30 min incubation at room temperature, the luminescence intensity in the plates was measured using a ViewLux plate reader (PerkinElmer).
(Quantitative high-throughput screening tests each substance at several concentrations.)
`C1CCOC1`: the “viability change, negative = cytotoxic” value is 9.32% [at 81.1 µM]. To `CC(C)(C)c1cccc(O)c1` belongs 21.2%; to `O=CCCc1ccccc1`, 7.68%; to `CC1=NN(c2cc(Cl)c(S(=O)(=O)O)cc2Cl)C(=O)C1N=Nc1ccc(S(=O)(=O)O)cc1` (stereo not given), -10.3%. Consider `CC(C)c1ccccc1`, for which the “viability change, negative = cytotoxic” value is 2.54% [at 81.1 µM]. `CC[C@H]1CC[C@H](NCc2cc3c(cc2OC)[C@H]2C[C@H]2C(=O)N3C)[C@H](c2ccccc2)N1`: the “viability change, negative = cytotoxic” value is -34.9%. To `COC(=O)N[C@H](C(=O)N[C@@H](Cc1ccccc1)[C@@H](O)CN(Cc1ccc(-c2ccccn2)cc1)NC(=O)[C@@H](NC(=O)OC)C(C)(C)C)C(C)(C)C` belongs -1.67%; to `COc1cc(N)c(Cl)cc1C(=O)NC1CCN(Cc2ccccc2)CC1`, 5.82%; to `COc1cc(Cl)ccc1Cl`, 25.9% [at 81.1 µM]. For `CC/C=C\CCOC(=O)C(C)C`, the “viability change, negative = cytotoxic” value is -0.292%. Take `N#Cc1ccc(C(c2ccc(C#N)cc2)n2cncn2)cc1`: the “viability change, negative = cytotoxic” value was 28.3%. As to `CC(C)O`, the “viability change, negative = cytotoxic” value was 5.2% [at 81.1 µM].

Consider `CC1=C(O)C(=O)OC1C` (stereo not given), for which the “viability change, negative = cytotoxic” value is 12.5%.

As to `O=c1oc2c(O)c(O)cc3c(=O)oc4c(O)c(O)cc1c4c23`, the “viability change, negative = cytotoxic” value was 8.87% [at 29.1 µM]. For the compound `CC(C)C(=O)OCC(C)(C)C(O)C(C)C` (stereo not given), the “viability change, negative = cytotoxic” value was 4.61% [at 81.1 µM]. For `CC/C=C\CCOC(=O)CCCCC` the value was -19%; for `Cc1cc2c(s1)Nc1ccccc1N=C2N1CCN(C)CC1`, 24.6%; for `CCOc1ccccc1N`, 4.82%. For `CC(C)=CCC[C@](C)(O)[C@@H]1CC=C(C)CC1` the value was -7.83%. In the case of `COc1ccc2nc(NC(=O)Nc3ccccc3)sc2c1`, the “viability change, negative = cytotoxic” value is -18.2%.

With `OCc1c2ccccc2cc2ccccc12`, the “viability change, negative = cytotoxic” value is 4.53% [at 81.1 µM]. In the case of `Cc1ccsc1C(=CCCN1CCC[C@@H](C(=O)O)C1)c1sccc1C`, the “viability change, negative = cytotoxic” value is 9.18%. With `CN1CCC[C@@H]1Cc1c[nH]c2ccc(CCS(=O)(=O)c3ccccc3)cc12`, the “viability change, negative = cytotoxic” value is -17.2%.

Take `CC1CN(c2ccccc2)NC1=O` (stereo not given): the “viability change, negative = cytotoxic” value was 4.18%. On to `CC(C)C(=O)OC/C=C/c1ccccc1`, for which the “viability change, negative = cytotoxic” value was -21%.

`CCCCCCCCc1ccc(S(=O)(=O)O)cc1`: the “viability change, negative = cytotoxic” value is -23.3%.

Consider `NC(=O)Cc1cccc(C(=O)c2ccccc2)c1N`, for which the “viability change, negative = cytotoxic” value was -4.06%. For `OCCN(CCO)CCN(CCO)CCO` the value was -22.6%; for `Cc1onc(-c2ccccc2)c1C(=O)Cl`, 7.55%; for `CCN(O)CC`, -16.5%. Take `CCCCC(=O)O[C@]1(C(=O)CO)[C@H](C)C[C@H]2[C@@H]3CCC4=CC(=O)C=C[C@]4(C)[C@@]3(F)[C@@H](O)C[C@@]21C`: the “viability change, negative = cytotoxic” value is -9.63%. On to `O=C(O)CN(CCN(CC(=O)O)CC(=O)O)CCN(CC(=O)O)CC(=O)O`, for which the “viability change, negative = cytotoxic” value was -6.45% [at 29.1 µM]. On to `CCOC(=O)NCCC[Si](OCC)(OCC)OCC`, for which the “viability change, negative = cytotoxic” value was 3.27%. Consider `COc1ccccc1OCC(O)COC(N)=O` (stereo not given), for which the “viability change, negative = cytotoxic” value was 19.7%. For `CCCCCCn1c(=O)c2c(ncn2C)n(C)c1=O`, the “viability change, negative = cytotoxic” value was 11.5%.

On to `Nc1ccc2ccccc2c1S(=O)(=O)O`, for which the “viability change, negative = cytotoxic” value is 15.5% [at 81.1 µM].

For `OCCN1CCN(CCO)CC1`, the “viability change, negative = cytotoxic” value was 8.7% [at 81.1 µM]. Take `C=CCCC=C`: the “viability change, negative = cytotoxic” value is 5.66% [at 81.1 µM]. Turning to `Cc1nnc(SCC2=C(C(=O)O)N3C(=O)[C@@H](NC(=O)Cn4cnnn4)[C@H]3SC2)s1`, the “viability change, negative = cytotoxic” value is 1.55%. To `CC(C)CC(=O)OCc1ccccc1` belongs 7.49%.
